Values joined by “and” are separate entries in the source; they are usually repeats but may differ in a detail not shown here. Equal entries are not always repeated. Out of some 330,000 compounds screened, about 3,800 (1.2%) were called active. The sample holds actives, similar compounds and a random draw of the others, so the mix is not that of the screen. Cut-off read from the data, not from the text of the source: active = inhibition above about 15%; inconclusive = no clear call, values can overlap the other calls; inactive = below that.
These compounds were tested against NAD-dependent protein deacylase sirtuin-5, mitochondrial (Homo sapiens) (UniProt Q9NXA8) (assay: blockers of sirtuin-5 deacylase activity – biochemical, fluorescence imaging, single point, set 5, primary screen (AID 652115)). Conditions: Purified SirT5, succinyl-peptide AMC, trypsin-coupled fluorescence; at 15 µM; active compounds read high.
NAD-dependent protein deacylase sirtuin-5, mitochondrial (Homo sapiens), sequence (Q9NXA8 whole entry, looked up): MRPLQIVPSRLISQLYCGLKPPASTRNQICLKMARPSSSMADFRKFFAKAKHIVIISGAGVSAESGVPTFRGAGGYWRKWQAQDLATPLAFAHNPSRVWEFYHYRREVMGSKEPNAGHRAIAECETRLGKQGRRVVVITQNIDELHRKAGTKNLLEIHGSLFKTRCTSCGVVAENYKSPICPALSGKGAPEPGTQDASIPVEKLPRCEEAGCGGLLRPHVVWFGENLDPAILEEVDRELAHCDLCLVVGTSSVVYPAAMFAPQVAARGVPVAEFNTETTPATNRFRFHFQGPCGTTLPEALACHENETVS

inhibition, active:
COc1ccc(S(=O)(=O)N(C)C[C@H]2OCCCC[C@@H](C)Oc3ccc(NS(=O)(=O)c4ccc(C)cc4)cc3C(=O)N([C@@H](C)CO)C[C@@H]2C)cc1 21.4%
Cc1ccc(C(=O)NCC(=O)NCc2cc(=O)n(C)c(=O)n2C)cc1 31.9%
COC(=O)c1ccc([C@@H](O)[C@H](C)C(=O)CC(=O)OC(C)(C)C)cc1 37.8%
CC1(C)N=C(N)NC(Nc2ccc(Cl)cc2)=N1 24.2%
NC1=C([N+](=O)[O-])C(c2ccccc2)C2=C(CCCC2=O)O1 (stereo not given) 15.7%
C[C@@H]1CCCCO[C@H](CN(C)CC2CCCCC2)[C@H](C)CN([C@H](C)CO)C(=O)c2cc(NS(=O)(=O)c3ccc(F)cc3)ccc2O1 16%
C=C(C)COc1ccc(-c2ncncc2-c2ccc(OC)cc2)c(O)c1 24.8%
COc1ccccc1S(=O)(=O)N(C)C[C@@H]1Oc2cc(C#CCC3CCCC3)ccc2S(=O)(=O)N([C@H](C)CO)C[C@H]1C 18.3%

inhibition, inactive:
CN1C(=O)c2cc(NC(=O)c3cccc(F)c3)ccc2OC[C@H]2O[C@@H](CC(=O)NCc3ccccc3Cl)CC[C@@H]21 6.51%
CN1C(=O)c2cc(NS(=O)(=O)c3ccc(Cl)cc3)ccc2OC[C@@H]2O[C@H](CC(=O)O)CC[C@@H]21 -0.474%
C[C@H](CO)N1C[C@H](C)[C@@H](CN(C)S(=O)(=O)c2ccccc2F)Oc2ncc(C#Cc3ccccc3F)cc2C1=O 2.94%
COc1ccccc1CN(C)C(=O)c1cc2ccccc2o1 -1.39%
C[C@@H]1CN([C@@H](C)CO)C(=O)c2cc(NC(=O)Nc3ccc(C(F)(F)F)cc3)ccc2O[C@@H](C)CCCCO[C@@H]1CN(C)C(=O)Nc1cccc2ccccc12 -1.14%
COc1ccc(NC(=O)Nc2cccc3c2O[C@H](CN(C)S(=O)(=O)c2cccs2)[C@H](C)CN([C@@H](C)CO)C3=O)cc1 1.18%
Clc1ccc(Nc2ccc3ccccc3n2)cc1 -0.101%
CC(=O)N[C@@H]1CC[C@@H](CCNC(=O)C2CC2)O[C@H]1CO -0.463%
COc1ccccc1NC(=O)CCCc1c[nH]c2ccccc12 -1.4%
O=C(N/N=C/c1ccc2c(c1)OCO2)C(=O)N1CCCC1 -0.951%
COCC(=O)Nc1ccc2c(c1)C(=O)N(C)C[C@@H](OC)[C@H](C)CN(C(=O)c1cccnc1)[C@H](C)CO2 5.23%
C[C@@H]1CN([C@@H](C)CO)S(=O)(=O)c2ccc(C#CCN(C)C)cc2O[C@@H]1CN(C)C(=O)CC1CC1 1.11%
Cc1ccc(C(=O)NCC(=O)NC2CC2)cc1 -1.54%
COCCCNC(=S)NNC(=O)C(O)(c1ccccc1)c1ccccc1 -5.23%
O=C(C[C@H]1CC[C@H]2[C@@H](COC[C@@H](O)CN2Cc2ccccc2)O1)N[C@@H]1CCN(Cc2ccccc2)C1 -3.08%
COc1ccc(CCNS(=O)(=O)c2ccc(F)cc2)cc1OC -1.59%
COc1ccc(S(=O)(=O)Nc2ccc3c(c2)C(=O)N([C@H](C)CO)C[C@@H](C)[C@H](CN(C)Cc2ccccc2)O3)cc1 5.6%
C[C@@H]1CN([C@@H](C)CO)C(=O)c2cc(-c3ccc(C#N)cc3)cnc2O[C@@H]1CN(C)Cc1cccnc1 -2.7%
CC(=O)c1ccc(NC(=O)Cn2c(=O)oc3ccccc32)cc1 -1.5%
O=C(NC1CCCCC1)N1CC2(C1)[C@@H](c1ccccc1)[C@@H](CO)N2CC1CCOCC1 -5.9%
O=C(NCC1CC1)[C@@H]1[C@@H](CO)[C@@H]2Cn3c(ccc(-c4ccccc4)c3=O)[C@H]1N2C(=O)C1CC1 -28%
CC(C)NC(=O)Nc1ccc2c(c1)C(=O)N([C@H](C)CO)C[C@H](C)[C@@H](CN(C)C)OCCCC[C@H](C)O2 0.043%
CCOC(=O)[C@]12CCCC=C1N(CCC1=CCCCC1)C(=O)[C@H](CC(=O)N1CCSCC1)C2 0.458%
CO[C@H]1CN(C)C(=O)c2cc(NC(=O)c3cnccn3)ccc2OC[C@@H](C)N(CC2CC2)C[C@@H]1C 0.994%
CCNC(=O)C[C@H]1CC[C@@H]2[C@H](COC[C@H](O)CN2C(=O)Nc2c(C)noc2C)O1 -2.07%
COc1ccc(NC(=O)Nc2ccc3c(c2)C(=O)N([C@@H](C)CO)C[C@@H](C)[C@@H](CN(C)C(=O)CCCN(C)C)OCCCC[C@@H](C)O3)cc1 -2.34%
Cc1ccccc1-c1ccc(C2[C@@H]3CN(C(=O)C4CCCCC4)C[C@H]2N3)cc1 (stereo not given in full) -6.18% and -1.65%
CN(C)CC(=O)Nc1ccc2c(c1)[C@H]1C[C@@H](CC(=O)NCc3ccc(Cl)cc3)O[C@@H](CO)[C@H]1O2 4.32%
COc1ccc(CNC(=O)COC(=O)c2ccc(C)c(S(=O)(=O)N3CCOCC3)c2)cc1OC -1.07%
Cc1ccccc1NC(=O)CSC(=O)c1ccccc1 -2.14%
O=C(C1CCC1)N1CC(=O)N2[C@@H](CO)[C@@H](c3ccc(C#Cc4cccc(F)c4)cc3)[C@@H]2C1 -4.53%
CN1CCN(C(=O)C[C@H]2CC[C@H]3[C@@H](COC[C@H](O)CN3C(=O)c3ccc(F)cc3)O2)CC1 1.19%
COCC#Cc1ccc2c(c1)O[C@@H](CN(C)C(=O)Nc1ccccc1F)[C@H](C)CN([C@H](C)CO)S2(=O)=O 3.15%
C[C@@H]1CN([C@@H](C)CO)C(=O)Cc2cc(NS(=O)(=O)c3cccs3)ccc2O[C@@H]1CN(C)C(=O)Nc1ccc(C(F)(F)F)cc1 3.48%
C/C=C/c1ccc(C2[C@H]3CNC[C@@H]2N3Cc2cccc(OC)c2)cc1 (stereo not given in full) -2.37% and 0.748%
C[C@H]1CN([C@@H](C)CO)C(=O)c2cc(-c3cccc(F)c3)cnc2O[C@@H]1CN(C)S(C)(=O)=O 0.285% and -8.78%
Cc1ccc(S(=O)(=O)N(C)C[C@H]2OCCCC[C@@H](C)Oc3ccc(NC(=O)Nc4ccc(F)cc4)cc3C(=O)N([C@@H](C)CO)C[C@H]2C)cc1 -2.04%

— PubChem BioAssay AID652115 (Broad Institute, 2013)
